Source: PubChem BioAssay
Only some compounds are listed: those with a hit (about 19% of all), similar ones and a draw of the others.
IL1B secr inh: qHTS for Inhibitors of Inflammasome Signaling: IL-1-beta AlphaLISA Primary Screen. THP-1 LPS/ATP IL-1B secretion, AlphaLISA, 16 h; active compounds read low. AID 743279, 2014. 360,000 compounds, 4.7% hits. activity change, % at 57.5 µM; in the data active means activity change below about -50%; inconclusive means mostly about -30% to -49%; further: on the % scale 0 is the no-effect control and ±100 the full control effect
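THP-1 cells pretreated 1 hr with compounds (up to 57.5 uM final), then stimulated with LPS (250 ng/mL final) plus ATP (1.25 mM final); secreted IL-1B measured by AlphaLISA after 16 hr, decreased signal indicating inhibition.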
TDP1 cell noCPT: qHTS for Inhibitors of human tyrosyl-DNA phosphodiesterase 1 (TDP1): qHTS in cells in absence of CPT; DT40 Tdp1-/- hTDP1 cells, no CPT, ATP luminescence, 48 h; Potency, µM (doses to about 46.2 µM), inactives show at the top dose activity change, negative = growth inhibition, most hits filed as inhibitors; 420,000 compounds, 15% hits; further: potency means the concentration at half of the fitted maximal effect; on the % scale 0 is the no-effect control and ±100 the full control effect; nearly all actives have a fitted effect of over 55% in size
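Stably hTDP1-transfected Tdp1-null chicken DT40 cells were treated with library compounds minus camptothecin and grown for at least 48 hr at 37 °C, after which cellular ATP was quantified by luminescence.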
SW480 rerep: A quantitative high throughput screen for small molecules that induce DNA re-replication in SW480 colon adenocarcinoma cells; 340,000 compounds, 1.8% hits; SW480 DNA re-replication, Hoechst DNA content imaging, 48 h; Potency, µM (doses to about 46.1 µM), for the others: top-dose re-replication activation, most hits filed as activators; further: potency means the concentration at half of the fitted maximal effect; % of control where 0% means no effect; nearly all actives have a fitted effect of over 55% in size
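Hoechst fluorescence of nuclei (405 nm excitation, 500-530 nm emission) measured by plate-scanning imager after 48 hr compound exposure at 37 C; re-replication scored as increased number of nuclei with elevated intensity.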
MCF10A rereplic: A quantitative high throughput screen for small molecules that induce DNA re-replication in MCF 10a normal breast cells; MCF 10A DNA re-replication, Hoechst nuclear intensity, 48 h; Potency, µM (series often up to 46.1 µM), for the others: at the highest dose activity, positive = re-replication, actives largely listed as activators; 350,000 compounds, 2.9% hits; AID 624296, 2012; further: potency means the concentration at half of the fitted maximal effect; % of control where 0% means no effect; nearly all actives have a fitted effect of over 50% in size
Chronic BCR inh: qHTS Assay to Find Inhibitors of Chronic Active B-Cell Receptor Signaling; ABC-DLBCL IkBa-CBG/CBR reporter, luminescence ratio, 4 h; AID 493014, 2011; Potency, µM (series often up to 46.1 µM), for inactives: at the highest dose activity change, negative = inhibition, actives largely listed as inhibitors; 340,000 compounds, 0.05% hits; active means well fitted inhibition curve with a large enough effect in the signal ratio, with a control signal flat, not every such curve was filed as active; inconclusive means small, poorly fitted or top-dose-only effect, or effect the other way, or a change in a side signal; the % refers to the signal ratio;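 further: potency means the concentration at half of the fitted maximal effect; plate controls were basal doxycycline-induced cells for no effect and cells given 10 µM MG132 for full effect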
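Compounds up to 46 uM were incubated four hours with TMD8 cells whose green CBG68 luciferase is fused to IkappaBalpha; red CBR luminescence normalised the signal, and concentration-effect curves were fitted to fusion, red and ratio data.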
TDP1 cell CPT: qHTS for Inhibitors of human tyrosyl-DNA phosphodiesterase 1 (TDP1): qHTS in cells in presence of CPT; chicken DT40 Tdp1-/-;hTDP1 cells + 20 nM CPT, ATP luminescence, 48 h; 420,000 compounds, 12% hits; Potency, µM (top dose mostly 46.2 µM), for inactives: at the top dose activity change, negative = growth inhibition, hits mostly inhibitors; AID 686979, 2013; further: potency means the concentration at half of the fitted maximal effect; on the % scale 0 is the no-effect control and ±100 the full control effect; nearly all actives have a fitted effect of over 55% in size
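Chicken DT40 Tdp1-/- cells stably complemented with human TDP1 were seeded at 400 cells/well in medium containing 20 nM camptothecin, exposed to pin-transferred compounds, and grown at 37 °C for at least 48 hr. Viability was read as ATP luminescence.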
The depositor's hits bear a star; i = inactive; ? = inconclusive; nt = no result shown; ! = not active in a repeat; [ ] = remark or other dose. Unless noted, the call rests on the fitted dose curve; in most records, active means well fitted curve in the direction sought with a large enough effect; inconclusive means small, poorly fitted or top-dose-only effect, or another doubt; inactive means no such curve, though single readings can be large; an effect the other way counts as inactive or inconclusive.

SMILES | IL1B secr inh | TDP1 cell noCPT | SW480 rerep | MCF10A rereplic | Chronic BCR inh | TDP1 cell CPT
O=C(CCl)N=c1sccn1Cc1cccc2ccccc12 | -102* | 2.6µM* | ? | ? | ? | 4.6µM*
Cc1ccc(Cl)cc1NC(=O)CSc1nc2ccccc2c2nc(-c3ccccc3)nn12 | nt | -3% | nt | nt | 1% | -15%
Cc1ccccc1N=C(N)Nc1ccccc1C | 0 | ? | -9% | 15% | ? | 27µM*!
Cc1ccc(S(=O)(=O)N2CCC(=O)N(C(COCc3cccc(C(F)(F)F)c3)C(C)C)CC2)cc1 (stereo not drawn) | -5 | 21µM* | ? | ? | -11% | 16µM*
CCCC(=O)Nc1ccccc1-c1nnn(CC(=O)Nc2ccc(OCC)cc2)n1 | 18 | 21µM* | 0% | 4% | 5% | ?
COc1ccc(C(=O)Nc2ccc(Cl)c(S(=O)(=O)Nc3ccccc3OC)c2)cc1 | -1 | ? | 3% | 9% | 6% | ?
C=CCn1c(Sc2ncc([N+](=O)[O-])s2)n[nH]c1=O | -103* | 0.92µM* | -5% | 29% | ? | 0.41µM*
CCS(=O)(=O)NCCCc1ccccc1 | -6 | ? | 16% | -4% | -2% | 21µM*
COc1ccc(C(=O)C2C(c3ccc(-c4ccccc4[N+](=O)[O-])o3)NC(=O)NC2(O)C(F)(F)F)cc1 (stereo not drawn) | i | 18µM* | 2% | 10% | -12% | 21µM*
Cc1ccc(N(C)C(=O)CN(C)S(=O)(=O)c2ccc3c(c2)n(C)c(=O)c(=O)n3C)cc1 | -2 | 10% | -5% | 1% | -1% | 17%
CCOC(=O)c1nc(N2CCN(C(=O)OCC)CC2)c2c3c(sc2n1)CCCC3 | -17 | 26µM* | ? | 2% | 2% | 16µM*
CC1(C)C(=O)Nc2ccccc2N1C(=O)COC(=O)COc1ccc(C#N)cc1 | 5 | 3% | -5% | -2% | 1% | -3%
O=C(Nc1cc(S(=O)(=O)N2CCOCC2)ccc1N1CCOCC1)c1ccc([N+](=O)[O-])s1 | ? | 7.3µM* | ? | ? | 2% | 12µM*
CC(C)CCN1C(Nc2ccccc2)=NC[C@@H]1C | 11 | ? | -3%[9.22 µM] | -13% | -1% | -22%
CC(=O)N1CCC(C(=O)Nc2ccc(S(=O)(=O)N3CCCCC3)cc2)CC1 | -1 | ? | -3% | 1% | -4% | ?
O=C(CSc1nc2c([nH]c3ccccc32)c(=O)n1-c1ccccc1)Nc1cccc(C(F)(F)F)c1 | nt | 23µM* | nt | nt | nt | 15µM*
COc1cccc(C2C3=C(Nc4[nH]n(-c5ccccc5)c(=O)c42)c2ccccc2C3=O)c1 (stereo not drawn) | nt | nt | nt | nt | 14% | nt
Cc1ccc(S(=O)(=O)NCCc2nnc3ccc(N4CCOCC4)nn23)cc1 | -15 | -10% | nt | nt | nt | -11%
CC(=O)c1cccc(NC(=O)Nc2cnn(Cc3ccc(Cl)cc3Cl)c2)c1 | ? | ? | -2% | ? | 0% | ?
CC(=O)N(Cc1c(C)nn(-c2ccccc2)c1Cl)c1ccc(Cl)cc1 | 17 | ? | -5% | 14% | 0% | ?
CN(Cc1cn[nH]c1-c1cc2ccccc2o1)CC1CCOCC1 | -14 | -4% | -2% | -1% | 1% | -3%
